Laboratory results taken from PubChem BioAssay AID2284375 (EPA ToxCast).
Records with an inconclusive call do not appear. Activity calls are given as the source filed them. Rule for the calls: active = hit-call score of the fitted dose curve at least 0.9, where 1 is the maximum; inconclusive = response in the unintended direction; inactive = score below 0.9.

These compounds were tested against Estrogen receptor (Homo sapiens) (UniProt P03372) (assay: ERF_US_NR_hESR1: Eurofins (ERF) Nuclear Receptor (NR) Cell Based Protein-Protein Interaction LeadHunter Assay for human Estrogen Receptor alpha (ERa) Agonism).
Chain of Estrogen receptor (Homo sapiens) (P03372 whole entry, looked up): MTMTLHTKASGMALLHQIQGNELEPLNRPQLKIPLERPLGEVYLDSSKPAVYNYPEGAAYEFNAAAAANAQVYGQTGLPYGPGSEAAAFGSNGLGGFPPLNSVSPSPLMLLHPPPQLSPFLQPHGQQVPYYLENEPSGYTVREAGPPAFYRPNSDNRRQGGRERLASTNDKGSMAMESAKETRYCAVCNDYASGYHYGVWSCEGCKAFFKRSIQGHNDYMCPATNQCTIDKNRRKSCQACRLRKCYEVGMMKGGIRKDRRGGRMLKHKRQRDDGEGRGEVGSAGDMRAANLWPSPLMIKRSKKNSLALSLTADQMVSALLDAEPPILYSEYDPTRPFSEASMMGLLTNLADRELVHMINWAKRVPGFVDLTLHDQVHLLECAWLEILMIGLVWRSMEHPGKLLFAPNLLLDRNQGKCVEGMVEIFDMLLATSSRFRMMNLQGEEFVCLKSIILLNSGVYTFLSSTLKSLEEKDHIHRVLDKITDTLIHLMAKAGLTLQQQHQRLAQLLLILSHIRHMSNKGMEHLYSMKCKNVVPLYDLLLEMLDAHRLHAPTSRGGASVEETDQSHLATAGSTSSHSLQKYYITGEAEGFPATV
Procedure: ERF_US_NR_hESR1 is a cell-based, single-readout assay that uses extracted gene-proteins in a cell-line assay. Measurements were taken 5 hours after chemical dosing in a 384-well plate. See ERalpha Human Estrogen NHR Cell Based Agonist Protein-Protein Interaction Assay, DiscoverX.ERF_US_NR_hESR1 is an assay component calculated from the ERF_US_NR_hESR1 assay. It is designed to […].Data from the assay component ERF_US_NR_hESR1 was analyzed at the assay endpoint, ERF_US_NR_hESR1, in the positive analysis fitting direction relative to DMSO as the negative control and baseline of activity. Using a type of binding reporter, gain-of-signal activity can be used to understand changes in binding as they relate to gene ESR1. To generalize the intended target to other relatable targets, this assay endpoint is annotated to the nuclear receptor intended target family, where the subfamily is steroid.
Cells were seeded in a total volume of 20 uL into white walled, 384-well microplates and incubated at 37C overnight prior to testing. Briefly, intermediate dilution of sample stocks was performed to generate 5X sample in assay buffer. 5 uL of 5X sample was added to cells and incubated at37C for 300 minutes. Final assay vehicle concentration was 1%. The results are expressed as a percent efficacy of the control ligand.
In the case of `O=C(O)C(F)(OC(F)(F)C(F)(OC(F)(F)C(F)(F)C(F)(F)F)C(F)(F)F)C(F)(F)F` (stereo not drawn), the outcome is reported as “inactive”.
In the case of `OCC(F)(F)C(F)(F)C(F)(F)C(F)(F)C(F)(F)C(F)(F)C(F)(F)C(F)(F)CO`, the AC50 is reported as 17.1 µM (active).
`FC(F)(I)C(F)(F)C(F)(F)C(F)(F)C(F)(F)C(F)(F)I` was tested, and the AC50 was 12.1 µM (active).
`OCCC(F)(F)C(F)(F)C(F)(F)C(F)(F)C(F)(F)C(F)(F)C(F)(F)C(F)(F)F` was tested, and the outcome was “inactive”.
For `N=C(N)C(F)(F)C(F)(F)C(F)(F)C(F)(F)C(F)(F)C(F)(F)C(F)(F)F`, the outcome was “inactive”.
`FC(F)(I)C(F)(F)C(F)(F)C(F)(F)I` was tested, and the outcome was “inactive”.
In the case of `FC(F)(F)C(F)(F)C(F)(F)C(F)(F)C(F)(F)C(F)(F)I`, the outcome is reported as “inactive”.
For `C=CC(=O)OCC(F)(F)C(F)(F)C(F)(F)C(F)(F)C(F)(F)C(F)(F)C(F)(F)C(F)F`, the outcome was “inactive”.
With `OCCC(F)(F)C(F)(F)C(F)(F)C(F)(F)C(F)(F)C(F)(F)F` the outcome was “inactive”.
`NC(=O)C(F)(F)C(F)(F)C(F)(F)C(F)(F)C(F)(F)C(F)(F)C(F)(F)F` was tested, and the outcome was “inactive”.
For `FC(F)(F)C(F)(F)C(F)(F)C(F)(F)CCI`, the outcome was “inactive”.
For `O=P(O)(O)OCCC(F)(F)C(F)(F)C(F)(F)C(F)(F)C(F)(F)C(F)(F)F`, the outcome was “inactive”.
In the case of `OCC(F)(F)C(F)(F)C(F)(F)C(F)(F)C(F)(F)C(F)(F)CO`, the AC50 is reported as 25.3 µM (active).
